# Records with an inconclusive call do not appear. Activity calls are given as the source filed them. Unless noted, calls come from the whole dose curve; as a rule, active = well fitted inhibition curve with a large enough effect; inconclusive = small, poorly fitted or top-dose-only effect; inactive = flat fitted curve, though single readings scatter.
# Assays:
# [1] = qHTS drug screen for cell cycle checkpoint inhibitors in PARPi-resistant BRCA-mutant ovarian cancer cell lines. (AID 1963452; calls by dose curve); settings: PEO1/OlaR viability, CellTiter-Glo luminescence, 96 h, stronger effect = lower value
# Method in brief: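 PEO1, PEO4 and PEO1/OlaR ovarian cancer cells, 600 per well, exposed 96 h at 37C to a dilution series. Viability read by CellTiter-Glo luminescence, normalized to DMSO and empty wells; activity summarized as Z-AUC.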
# [2] = qHTS profiling for inhibitors of Plasmodium falciparum proliferation (AID 504749); note: nearly all actives have a fitted effect of over 60% in size; note: potency is the fitted concentration of half-maximal effect;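 for activity, negative = inhibition: 0% = DMSO vehicle and full inhibition = artemisinin control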; settings: P. falciparum in erythrocytes, SYBR Green DNA, 72 h
# Method in brief: (§1)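 SYBR Green fluorescence (ex 485 nm, em 535 nm) reports parasite DNA after 72 h compound exposure of infected red cells at 0.3% parasitemia, 2.5% hematocrit; signal normalized to 0.29 uM artemisinin and vehicle wells.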
# [3] = test system: 3D7; experiment: as above; settings: P. falciparum in erythrocytes, SYBR Green DNA, 72 h; series mostly up to 28.7 µM
# Method in brief: as §1
# [4] = test system: 7G8; experiment: as above; settings: P. falciparum in erythrocytes, SYBR Green DNA, 72 h; series mostly up to 28.7 µM
# Method in brief: as §1
# [5] = test system: AA1029; experiment: as above; settings: P. falciparum in erythrocytes, SYBR Green DNA, 72 h; series mostly up to 28.7 µM
# Method in brief: as §1
# [6] = test system: AS120; experiment: as above; settings: P. falciparum in erythrocytes, SYBR Green DNA, 72 h; series mostly up to 28.7 µM
# Method in brief: as §1
# [7] = test system: ATS189; experiment: as above; settings: P. falciparum in erythrocytes, SYBR Green DNA, 72 h; series mostly up to 28.7 µM
# Method in brief: as §1
# [8] = test system: ATS95; experiment: as above; settings: P. falciparum in erythrocytes, SYBR Green DNA, 72 h; series mostly up to 28.7 µM
# Method in brief: as §1
# [9] = test system: C2A; experiment: as above; settings: P. falciparum in erythrocytes, SYBR Green DNA, 72 h; series mostly up to 28.7 µM
# Method in brief: as §1
# [10] = qHTS for identification of novel therapeutic agents for treatment of microphthalmiaassociated transcription factor (MiT) renal cell carcinoma (RCC) (AID 1963991; calls by dose curve; note: potency is the fitted concentration of half-maximal effect); settings: CellTiter-Glo, 48 h; for z-score: stronger effect = lower value
# Method in brief: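 Three TFE3-fusion RCC cell lines (UOK109, UOK124, UOK145), 500 cells/well, were exposed to the 1912-compound MIPE 4.0 library for 48 hours at 37 C. Viability was read by CellTiter-Glo luminescence, normalised to DMSO (100%) and empty wells (0%), with 11-concentration curve fits.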
# [11] = measured here: PEO1 parental Z-AUC
# [12] = at 28.7 µM (top of the series), parasite line A
# [13] = at 28.7 µM (top of the series), parasite line B
# [14] = TFE3-RCC UOK109 viability, measured here: UOK109 Z-AUC
# [15] = TFE3-RCC viability, measured here: UOK124 Z-AUC
# [16] = TFE3-RCC viability, measured here: UOK145 Z-AUC
# [17] = at 12.8 µM (top of the series), parasite line A
# [18] = at 12.8 µM (top of the series), parasite line B
smiles,measurement,setting,value
COc1ccc2nc(S(=O)Cc3ncc(C)c(OC)c3C)[nH]c2c1 (stereo unspecified),Z-AUC,[1],1.57 (inactive)
same,Z-AUC,[1]; [11],0.925
same,Z-AUC,[1]; measured here: PEO4 Z-AUC,1.02
same,"activity, negative = inhibition",[2]; [12],-18.6% (inactive)
same,"activity, negative = inhibition",[2]; [13],-6.81% (inactive)
same,Potency,[3],inactive
same,Potency,[4],10 µM (active)
same,Potency,[5],inactive
same,Potency,[6],inactive
same,Potency,[7],inactive
same,Potency,[8],inactive
same,Potency,[9],inactive
CC(C)C[C@H](NC(=O)[C@@H](O)[C@H](N)Cc1ccccc1)C(=O)O,Potency,[2]; parasite line A,2.51 µM (active)
same,Potency,[2]; parasite line B,5.62 µM (active)
same,Potency,[3],2.51 µM (active)
same,Potency,[4],4.47 µM (active)
same,Potency,[5],5.62 µM (active)
same,Potency,[6],6.31 µM (active)
same,Potency,[7],8.91 µM (active)
same,Potency,[8],7.94 µM (active)
same,Potency,[9],3.98 µM (active)
O=C(C=Cc1ccc(/C=C/C(=O)Nc2ccc(C3=NCCN3)cc2)cc1)Nc1ccc(C2=NCCN2)cc1,z-score,[10]; [14],0.251
same,z-score,[10]; [15],0.767
same,z-score,[10]; [16],0.309
Clc1cccc(Cl)c1NC1=NCCN1,z-score,[10]; [14],0.351
same,z-score,[10]; [15],0.654
same,z-score,[10]; [16],-0.377
same,"activity, negative = inhibition",[2]; [12],-1.81% (inactive)
same,"activity, negative = inhibition",[2]; [13],0.0653% (inactive)
same,Potency,[3],inactive
same,Potency,[5],inactive
same,Potency,[6],inactive
same,Potency,[7],inactive
same,Potency,[8],inactive
same,Potency,[9],inactive
Cc1[nH]c(=O)c(C#N)cc1-c1ccc2nccn2c1,Z-AUC,[1],-0.546 (inactive)
same,Z-AUC,[1]; [11],-0.575
same,Z-AUC,[1]; measured here: PEO4 Z-AUC,-0.131
same,"activity, negative = inhibition",[2]; [12],5.44% (inactive)
same,"activity, negative = inhibition",[2]; [13],15.3% (inactive)
same,Potency,[3],inactive
same,Potency,[4],inactive
same,Potency,[5],inactive
same,Potency,[6],inactive
same,Potency,[7],inactive
same,Potency,[8],inactive
same,Potency,[9],inactive
COc1ccc(-c2ccc3c(N4CCOC[C@H]4C)nc(N4CCOC[C@H]4C)nc3n2)cc1CO,Potency,"[10]; TFE3-RCC UOK109 viability, active = Z-AUC below -0.8 in all three lines",0.0935 µM (active)
same,z-score,[10]; [14],-1.8
same,z-score,[10]; [15],-2.87
same,z-score,[10]; [16],-2.13
C[C@]12CC[C@H](O)CC1=CC[C@@H]1[C@H]2CC[C@]2(C)C(c3cccnc3)=CC[C@H]12,z-score,[10]; [14],0.87
same,z-score,[10]; [15],0.84
same,z-score,[10]; [16],0.924
NC[C@H](O)c1ccc(O)c(O)c1,z-score,[10]; [14],0.441
same,z-score,[10]; [15],0.472
same,z-score,[10]; [16],0.785
same,"activity, negative = inhibition",[2]; [12],5.08% (inactive)
same,"activity, negative = inhibition",[2]; [13],9.63% (inactive)
same,Potency,[3],inactive
same,Potency,[4],inactive
same,Potency,[5],inactive
same,Potency,[6],inactive
same,Potency,[7],inactive
same,Potency,[8],inactive
same,Potency,[9],inactive
CNC[C@H](O)c1cccc(O)c1,Z-AUC,[1],0.649 (inactive)
same,Z-AUC,[1]; [11],0.723
same,Z-AUC,[1]; measured here: PEO4 Z-AUC,0.496
same,"activity, negative = inhibition",[2]; [12],6.65% (inactive)
same,"activity, negative = inhibition",[2]; [13],-11% (inactive)
same,Potency,[3],inactive
same,Potency,[4],inactive
same,Potency,[5],inactive
same,Potency,[6],inactive
same,Potency,[7],inactive
same,Potency,[8],inactive
same,Potency,[9],inactive
O=c1[nH]cnc2[nH]ncc12,Z-AUC,[1],-0.687 (inactive)
same,Z-AUC,[1]; [11],-0.667
same,Z-AUC,[1]; measured here: PEO4 Z-AUC,-0.722
same,"activity, negative = inhibition",[2]; [12],-0.162% (inactive)
same,"activity, negative = inhibition",[2]; [13],2.37% (inactive)
same,Potency,[3],inactive
same,Potency,[4],inactive
same,Potency,[5],inactive
same,Potency,[6],inactive
same,Potency,[7],inactive
same,Potency,[8],inactive
same,Potency,[9],inactive
Cc1ccc(N(CC2=NCCN2)c2cccc(O)c2)cc1,Z-AUC,[1],1.67 (inactive)
same,Z-AUC,[1]; [11],1.44
same,Z-AUC,[1]; measured here: PEO4 Z-AUC,1.79
same,"activity, negative = inhibition",[2]; [12],-3.3% (inactive)
same,"activity, negative = inhibition",[2]; [13],-5.03% (inactive)
same,Potency,[3],inactive
same,Potency,[4],inactive
same,Potency,[5],inactive
same,Potency,[6],inactive
same,Potency,[7],inactive
same,Potency,[8],inactive
same,Potency,[9],inactive
CCCCNc1cc(C(=O)O)cc(S(N)(=O)=O)c1Oc1ccccc1,z-score,[10]; [14],0.772
same,z-score,[10]; [15],0.679
same,z-score,[10]; [16],-1.8
same,"activity, negative = inhibition",[2]; [17],-5.15% (inactive)
same,"activity, negative = inhibition",[2]; [18],8.34% (inactive)
same,Potency,[3],inactive
same,Potency,[4],inactive
same,Potency,[5],inactive
same,Potency,[6],inactive
same,Potency,[7],inactive
same,Potency,[8],inactive
same,Potency,[9],inactive
NC(N)=NC(=O)c1nc(Cl)c(N)nc1N,Z-AUC,[1],-0.792 (inactive)
same,Z-AUC,[1]; [11],-0.971
same,Z-AUC,[1]; measured here: PEO4 Z-AUC,-0.392
same,Potency,[4],2 µM (active)
CCc1ccc(CCOc2ccc(CC3SC(=O)NC3=O)cc2)nc1 (stereo unspecified),Z-AUC,[1],0.827 (inactive)
same,Z-AUC,[1]; [11],0.268
same,Z-AUC,[1]; measured here: PEO4 Z-AUC,0.973
same,"activity, negative = inhibition",[2]; [12],8.32% (inactive)
same,"activity, negative = inhibition",[2]; [13],6.57% (inactive)
same,Potency,[3],inactive
same,Potency,[4],inactive
same,Potency,[5],inactive
same,Potency,[6],inactive
same,Potency,[7],inactive
same,Potency,[8],inactive
same,Potency,[9],inactive
N=c1nc(N2CCCCC2)cc(N)n1O,"activity, negative = inhibition",[2]; [12],6.18% (inactive)
same,"activity, negative = inhibition",[2]; [13],18.3% (inactive)
same,Potency,[3],inactive
same,Potency,[4],inactive
same,Potency,[5],inactive
same,Potency,[6],inactive
same,Potency,[7],inactive
same,Potency,[8],inactive
same,Potency,[9],inactive
OCCn1cc(-c2cnc3nnn(Cc4ccc5ncccc5c4)c3n2)cn1,z-score,[10]; [14],0.421
same,z-score,[10]; [15],0.338
same,z-score,[10]; [16],0.859
OC(CN1CCC(Cc2ccc(F)cc2)CC1)c1ccc(Cl)cc1 (stereo unspecified),z-score,[10]; [14],0.0108
same,z-score,[10]; [15],0.291
same,z-score,[10]; [16],0.245
same,"activity, negative = inhibition",[2]; [12],-26.6% (inactive)
same,Potency,[2]; parasite line B,0.891 µM (active)
same,Potency,[3],5.01 µM (active)
same,Potency,[4],0.316 µM (active)
same,Potency,[5],1.41 µM (active)
same,Potency,[6],1.26 µM (active)
same,Potency,[7],1.41 µM (active)
same,Potency,[8],1.58 µM (active)
same,Potency,[9],inactive
Nc1ccc(S(=O)(=O)Nc2ccnn2-c2ccccc2)cc1,z-score,[10]; [14],2.1
same,z-score,[10]; [15],0.571
same,z-score,[10]; [16],1.56
same,"activity, negative = inhibition",[2]; [17],-1.36% (inactive)
same,"activity, negative = inhibition",[2]; [18],3.8% (inactive)
same,Potency,[3],inactive
same,Potency,[4],inactive
same,Potency,[5],inactive
same,Potency,[6],inactive
same,Potency,[7],inactive
same,Potency,[8],inactive
same,Potency,[9],inactive
Clc1ccc(Nc2nnc(Cc3ccncc3)c3ccccc23)cc1,Z-AUC,[1],0.341 (inactive)
same,Z-AUC,[1]; [11],0.338
same,Z-AUC,[1]; measured here: PEO4 Z-AUC,0.325
same,"activity, negative = inhibition",[2]; [12],-16.8% (inactive)
same,"activity, negative = inhibition",[2]; [13],-13.7% (inactive)
same,Potency,[3],inactive
same,Potency,[4],10 µM (active)
same,Potency,[7],inactive
same,Potency,[8],inactive
same,Potency,[9],inactive

# — PubChem BioAssay (NCATS)
